Test results taken from PubChem BioAssay (Tox21).
Values joined by “and” are separate entries in the source; they are usually repeats but may differ in a detail not shown here. Equal values may be shown once. Records with an inconclusive call do not appear. Active and inactive are the calls of the source. Unless noted, calls follow the shape of the dose curve; as a rule, active = well fitted curve in the direction sought with a large enough effect in the repeat runs; inconclusive = weak or mixed curves; inactive = no such curve, though single readings can be large; an effect the other way counts as inactive or inconclusive.

Assays:
[1] = qHTS assay to identify small molecule agonists of the RXR signaling pathway - cell viability counter screen (AID 1159529); also: nearly all actives have a fitted effect of over 50% in size; also: potency is read from the fitted curve at half-maximal effect
Procedure, shortened: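 RXR-alpha-UAS-bla HEK 293T cells in medium with 2% charcoal-stripped FBS were preincubated 5 hr, then exposed to compounds for 16 hr at 37 C. Viability was read as CellTiter-Glo luminescence after 30 min at room temperature.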

[2] = qHTS assay to identify small molecule antagonists of the retinoid acid receptor (RAR) signaling pathway - cell viability counter screen (AID 1159551); also: nearly all actives have a fitted effect of over 35% in size
Procedure, shortened: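 C3RL4 RARE-luciferase line; cpds + retinol 1 uM final, 6 h, 37 C/5% CO2; CellTiter-Glo ATP luminescence, 30 min RT.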

[3] = qHTS assay to identify small molecule antagonists of the retinoic acid receptor (RAR) signaling pathway (AID 1159552; also: nearly all actives have a fitted effect of over 50% in size; also: potency is read from the fitted curve at half-maximal effect)
Procedure, shortened: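 RARE-luc C3RL4 cells; cpds + 1 uM (final) retinol, 6 hr, 37 C/5% CO2; luciferase reagent, 30 min RT, luminescence readout. Inhibitors of retinol-driven signal scored.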

[4] = qHTS assay to identify small molecule agonists of the retinoic acid receptor (RAR) signaling pathway (AID 1159553)
Procedure, shortened: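 RARE-luc C3RL4 cells; overnight attachment 37 C/5% CO2; compound (DMSO) 6 hr; luciferase reagent, 30 min RT; luminescence read-out.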

[5] = qHTS assay to identify small molecule antagonists of the estrogen related receptor (ERR) signaling pathway from Tox21 library - cell viability counter screen (AID 1224834); also: nearly all actives have a fitted effect of over 30% in size; also: potency is read from the fitted curve at half-maximal effect
Procedure, shortened: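 Multiplexed viability counter screen in ERR cells: 17.5 h compound exposure at 37 C, CellTiter-Fluor added, 30 min at 37 C/5% CO2, fluorescence read.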

[6] = biological target: Luciferin 4-monooxygenase (Photinus pyralis) (UniProt P08659); assay: qHTS assay to identify small molecule inhibitors of firefly luciferase (AID 1224835); also: nearly all actives have a fitted effect of over 25% in size; also: potency is read from the fitted curve at half-maximal effect
Chain of Luciferin 4-monooxygenase (Photinus pyralis) (P08659 whole entry, looked up): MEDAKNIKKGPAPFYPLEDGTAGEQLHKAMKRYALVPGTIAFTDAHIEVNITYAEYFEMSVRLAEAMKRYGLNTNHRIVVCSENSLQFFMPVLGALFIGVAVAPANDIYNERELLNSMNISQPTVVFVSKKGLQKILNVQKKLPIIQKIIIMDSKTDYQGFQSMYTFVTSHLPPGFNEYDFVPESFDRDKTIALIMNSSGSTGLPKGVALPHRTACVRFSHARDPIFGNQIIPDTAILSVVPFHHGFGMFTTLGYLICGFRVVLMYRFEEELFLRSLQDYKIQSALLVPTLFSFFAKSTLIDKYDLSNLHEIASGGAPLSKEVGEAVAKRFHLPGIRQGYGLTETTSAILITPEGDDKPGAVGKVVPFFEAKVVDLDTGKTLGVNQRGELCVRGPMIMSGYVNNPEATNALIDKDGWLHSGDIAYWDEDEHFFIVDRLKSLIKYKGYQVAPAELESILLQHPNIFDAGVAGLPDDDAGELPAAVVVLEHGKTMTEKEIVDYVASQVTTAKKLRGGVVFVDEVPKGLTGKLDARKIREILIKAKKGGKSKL
Procedure, shortened: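 Quantitative HTS format; KM concentrations of both substrates. Purified P. pyralis FLuc activity quantified from luminescence images.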

[7] = biological target: Nuclear receptor subfamily 1 group I member 3 (Homo sapiens) (UniProt Q14994); assay: qHTS assay to identify small molecule agonists of the constitutive androstane receptor (CAR) signaling pathway (AID 1224839); also: nearly all actives have a fitted effect of over 15% in size; also: potency is read from the fitted curve at half-maximal effect
Chain of Nuclear receptor subfamily 1 group I member 3 (Homo sapiens) (Q14994 whole entry, looked up): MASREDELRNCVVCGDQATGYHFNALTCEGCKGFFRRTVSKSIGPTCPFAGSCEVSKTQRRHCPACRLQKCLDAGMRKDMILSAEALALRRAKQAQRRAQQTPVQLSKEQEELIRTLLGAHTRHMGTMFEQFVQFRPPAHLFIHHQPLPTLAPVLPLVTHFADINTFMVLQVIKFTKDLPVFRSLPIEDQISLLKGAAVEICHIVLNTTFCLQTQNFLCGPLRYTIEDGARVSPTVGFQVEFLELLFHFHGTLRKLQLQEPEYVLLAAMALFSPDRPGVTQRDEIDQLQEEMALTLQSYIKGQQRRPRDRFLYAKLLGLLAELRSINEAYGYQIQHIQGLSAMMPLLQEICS
Procedure, shortened: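 HepG2 cells stably expressing hCAR and a CYP2B6-2.2kb luciferase reporter were treated with compounds at 15 concentrations plus 0.75 uM PK11195 (final) for 24 h at 37 C; luminescence was read after ONE-Glo addition.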

[8] = qHTS assay to identify small molecule antagonists of the estrogen related receptor signaling pathway with the pleiotropic PPARgamma coactivator (PGC) from Tox21 10K library - cell viability counter screen (AID 1224840; active = well fitted cell-killing curve with a large enough effect in the repeat runs, not every such curve was filed as active; also: nearly all actives have a fitted effect of over 40% in size; also: potency is read from the fitted curve at half-maximal effect)
Procedure, shortened: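 Fluorescence read-out of CellTiter-Fluor viability reagent, added after cells had been exposed to compound in DMSO for 17.5 h at 37 C; 30 min development at 37 C/5% CO2. Cells: PGC/ERR line, 2,000/well.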

[9] = qHTS assay to identify small molecule agonists of the constitutive androstane receptor (CAR) signaling pathway - cell viability counter screen (AID 1224836); also: nearly all actives have a fitted effect of over 45% in size; also: potency is read from the fitted curve at half-maximal effect
Procedure, shortened: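 HepG2 cells stably carrying hCAR and a CYP2B6-2.2kb reporter were plated 4 h, then given compounds at 15 concentrations plus PK11195 (final 0.75 uM). After 23 h at 37 C, viability was read by CellTiter-Fluor fluorescence.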

[10] = qHTS assay to identify small molecule antagonists of the constitutive androstane receptor (CAR) signaling pathway - cell viability counter screen (AID 1224837); also: nearly all actives have a fitted effect of over 45% in size; also: potency is read from the fitted curve at half-maximal effect
Procedure, shortened: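 Read-out: CellTiter-Fluor fluorescence after 23 hr at 37 C/5% CO2. Cells: HepG2 double-stable for hCAR and CYP2B6-2.2kb. Compounds tested at 15 concentrations in the presence of CITCO, final concentration 50 nM.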

[11] = biological target: Nuclear receptor subfamily 1 group I member 3 (Homo sapiens) (UniProt Q14994); assay: qHTS assay to identify small molecule antagonists of the constitutive androstane receptor (CAR) signaling pathway (AID 1224838); also: nearly all actives have a fitted effect of over 40% in size; also: potency is read from the fitted curve at half-maximal effect
Procedure, shortened: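 Read-out: ONE-Glo luciferase luminescence after 30 min at room temperature. HepG2-CYP2B6-hCAR double-stable cells, compounds in 15-point titration plus 50 nM CITCO final, 24 h at 37 C/5% CO2.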

[12] = qHTS assay to identify small molecule antagonists of the estrogen related receptor signaling pathway with the pleiotropic PPARgamma coactivator (PGC) from Tox21 10K library (AID 1224841; call rule not given here; also: actives are mostly falling curves and most rising ones were filed inactive; nearly all actives have a fitted effect of over 50% in size; also: potency is read from the fitted curve at half-maximal effect)
Procedure, shortened: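 Luminescence read-out (One-Glo luciferase reagent, 30 min at room temperature) from PGC/ERR cells exposed to DMSO-dissolved test compounds for 18 h at 37 C; cells, 2,000 per well, had been preincubated 6 h before compound transfer.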

[13] = qHTS assay to identify small molecule agonists of the estrogen related receptor signaling pathway with the pleiotropic PPARgamma coactivator (PGC) from Tox21 10K library (AID 1224842); also: nearly all actives have a fitted effect of over 15% in size
Procedure, shortened: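 PGC/ERR reporter cells (NTP line) were seeded 2,000 per well, rested 6 h at 37 C/5% CO2, then pin-dosed with compounds in DMSO for 18 h at 37 C; luciferase read by One-Glo luminescence after 30 min at room temperature.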

[14] = qHTS assay to identify small molecule antagonists of the estrogen related receptor (ERR) signaling pathway - cell viability counter screen (AID 1224818); also: series mostly up to about 46 µM
Procedure, shortened: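 Fluorescence from CellTiter-Fluor, read 30 min after reagent addition at 37 C, measured viability of ERR cells exposed to compounds for 17.5 h. Cells had settled 6 h before dosing.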

[15] = qHTS assay to identify small molecule antagonists of the estrogen related receptor (ERR) signaling pathway (AID 1224819;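 also: luminescence from an ERR-driven luciferase reporter measured with One-Glo reagent; series mostly up to about 46 µM; nearly all actives have a fitted effect of over 50% in size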)
Procedure, shortened: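 Luminescence readout (One-Glo, 30 min, RT) of ERR cell line after 18 h compound exposure at 37 C; cells seeded 2,000/well, pre-incubated 6 h, compounds pinned from DMSO stocks.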

[16] = qHTS assay to identify small molecule agonists of the estrogen related receptor (ERR) signaling pathway (AID 1224820)
Procedure, shortened: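 An ERR cell line provided by NTP was seeded at 2,000 cells per well and allowed to settle for 6 h before compounds in DMSO were added. After 18 h at 37 C, luciferase activity was measured by One-Glo luminescence.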

[17] = qHTS assay to identify small molecule antagonists of the estrogen related receptor signaling pathway with the pleiotropic PPARgamma coactivator (PGC) cell viability counter screen (AID 1224822; also: series mostly up to about 46 µM)
Procedure, shortened: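 Fluorescence read-out of CellTiter-Fluor after 30 min at 37 C; PGC/ERR cells, 2,000 per well, had been exposed to DMSO-dissolved compounds for 17.5 h following a 6 h pre-incubation.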

Measured: Potency

CCOC(=O)[C@]1(c2ccccc2)Oc2ccccc2[C@@H]1N
inactive: [1] | [2] | [3] | [4] | [5] | [6] | [7] | [8]

BrCCCCBr
inactive: [1] | [2] | [3] | [4] | [5] | [6] | [9] | [10] | [8]

[CH3][Sn]([CH3])([Cl])[Cl]
active: [3] 55.4 µM and 48.6 µM | [12] 69.7 µM and 43.3 µM
inactive: [1] | [2] | [6] | [9] | [10] | [11] | [7] | [8]

C[C@]12CC[C@H]3[C@@H](CCC4=CC(=O)CC[C@@H]43)[C@@H]1CC[C@@H]2OC(=O)CCC1CCCCC1
not listed: [3] | [12] | [13] | [14] | [15] | [16] | [17]
inactive: all other assays above

CCOc1ccc(C(C)(C)COCc2cccc(Oc3ccccc3)c2)cc1
inactive: [1] | [2] | [5] | [6] | [9] | [10] | [11] | [8]
active: [7] 6.11 µM

O=C1NCN(c2ccccc2)C12CCN(CCCOc1ccc(F)cc1)CC2
inactive: [1] | [2] | [6] | [8] | [12] | [13]
active: [9] 6.68 µM | [10] 3.35 µM | [11] 9.44 µM

II
inactive: [4] | [10] | [11] | [7] | [8]
active: [1] 6.92 µM | [3] 68.6 µM | [6] 28.3 µM

O=C(NCc1cccnc1)Nc1ccc([N+](=O)[O-])cc1
inactive: [1] | [3] | [4] | [6] | [10] | [11]

O=S1OC[C@@H]2[C@H](CO1)[C@]1(Cl)C(Cl)=C(Cl)[C@@]2(Cl)C1(Cl)Cl (stereo partly specified)
active: [1] 49 µM | [7] 27.3 µM
inactive: [2] | [3] | [9] | [10] | [11]

CCc1ccc(C(=O)NN(C(=O)c2cc(C)cc(C)c2)C(C)(C)C)cc1
inactive: [1] | [3] | [4] | [6] | [11] | [8] | [13]
active: [5] 8.63 µM | [12] 30.6 µM

CC(C)N(CCC(C(N)=O)(c1ccccc1)c1ccccn1)C(C)C (stereo unspecified)
not listed: [2] | [6] | [7] | [12] | [13]
inactive: all other assays above

CCCN(CCC)c1c([N+](=O)[O-])cc(S(C)(=O)=O)cc1[N+](=O)[O-]
inactive: [1] | [2] | [4] | [6] | [9] | [10] | [8] | [13]

CC(C)(C)C(O)C(Oc1ccc(Cl)cc1)n1cncn1 (stereo unspecified)
inactive: [1] | [2] | [4] | [14] | [17] | [6] | [10] | [11] | [8]

CC(C)(C)c1cc([N+](=O)[O-])cc([N+](=O)[O-])c1O
inactive: [1] | [2] | [7]
active: [5] 15.3 µM | [6] 70.8 µM | [9] 13.6 µM | [10] 15.3 µM | [11] 17.2 µM | [8] 15.3 µM

CCCC(=O)Cl
inactive: [1] | [3] | [4] | [5] | [10] | [8]

CCCN(CCCl)c1c([N+](=O)[O-])cc(C(F)(F)F)cc1[N+](=O)[O-]
not listed: [3] | [7] | [13] | [14] | [15] | [16] | [17]
inactive: all other assays above

O=C(N[C@H](c1ccccc1)[C@@H]1CN2CCC1CC2)c1c(Cl)ccc(C(F)(F)F)c1Cl
active: [11] 13.9 µM | [12] 31.1 µM
inactive: [1] | [2] | [13]

C[C@@H]1CC[C@H]2[C@@H](C)C(=O)O[C@@H]3O[C@@]4(C)CC[C@@H]1[C@]32OO4
active: [12] 1.88 µM
inactive: [1] | [2] | [6] | [9] | [10] | [11] | [8] | [13]

O=C1C(=O)c2cccc3cccc1c23
inactive: [1] | [2] | [6] | [9] | [10] | [11] | [8]

O=C(CBr)Nc1ccc(Cl)cc1C(=O)c1ccccc1F
inactive: [1] | [2] | [5] | [10] | [11] | [8] | [12]

CCOP(=O)(OCC)O/C(=C/Cl)c1ccc(Cl)cc1Cl
active: [7] 27.3 µM | [12] 2.73 µM
inactive: [1] | [2] | [4] | [6] | [11] | [13]

CCCCCCCCCC(=O)O[C@H]1CC[C@H]2[C@@H]3CCC4=CC(=O)CC[C@@H]4[C@H]3CC[C@]12C
inactive: [1] | [3] | [4] | [5] | [6] | [9] | [10] | [11] | [8]

O=NN1CCCCCC1
inactive: [1] | [3] | [4] | [5] | [9] | [10] | [8]
